High-throughput results deposited in PubChem by The Scripps Research Institute Molecular Screening Center.
In the library only some 4.1% were active in any assay of this set; here they are far more common.
hgDAF12 agonist – H. glycines DAF-12 receptor agonists, primary screen, cell-based, luminescence, HEK293, GAL4 fusion, UAS-luciferase. Nuclear hormone receptor DAF-12 (Heterodera glycines), GAL4 fusion. HEK293 GAL4-hgDAF12 UAS-luciferase reporter, agonist luminescence; normalized to butyrate control. activation, % at 6.8 µM. 1.8% of 370,000 active. AID 687014, 2013;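 active = activation above a cutoff set at the mean of all screened compounds plus 3 SD, cut at about 10% in these data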
hcDAF12 agonist – H. contortus DAF-12 nuclear receptor activators, primary screen, cell-based, luminescence, HEK293, lit1-tk-luc reporter; HEK293 hcDAF-12 lit1-tk-luc reporter; 0% DMSO, 100% Δ7-dafachronic acid; activation, % at 6.8 µM; 1.4% of 370,000 active;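 active = activation above the mean of all tested compounds plus 3 SD, cut at about 5.5% in these data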
DAX1 inh-1 – DAX1 (NR0B1) inhibitors on StAR promoter, primary screen, cell-based, luminescence, SF-1 (NR5A1), full-length DAX-1. HEK293T StAR-luciferase reporter, SF-1/DAX-1 repression relief. 1.1% of 370,000 active. inhibition, % at 6.8 µM;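 active = inhibition above the mean over all tested compounds plus 3 SD, cut at about 3.6% in these data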;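 note: higher inhibition means more luminescence from relief of DAX-1 repression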
DAX1 inh-2 – DAX1 (NR0B1) inhibitors, primary screen, cell-based, HEK293, Gal4-DAX1, luciferase luminescence. HEK293 Gal4-DAX1 luciferase reporter. inhibition, % at 6.75 µM. 0.99% of 340,000 active;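 active = inhibition above the mean over all tested compounds plus 3 SD, cut at about 4.2% in these data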;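 note: inhibition shows as a rise in luminescence from relieved DAX1 repression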
Target sequence (P51843 207-470 limits assumed): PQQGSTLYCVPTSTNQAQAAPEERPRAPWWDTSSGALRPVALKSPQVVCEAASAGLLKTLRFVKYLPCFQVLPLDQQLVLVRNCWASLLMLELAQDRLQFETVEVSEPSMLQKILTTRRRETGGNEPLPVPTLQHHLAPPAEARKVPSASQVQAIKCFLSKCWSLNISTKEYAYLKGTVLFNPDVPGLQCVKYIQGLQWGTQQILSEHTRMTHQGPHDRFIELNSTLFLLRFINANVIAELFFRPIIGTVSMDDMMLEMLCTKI
ssDAF-12 act – S. stercoralis DAF-12 nuclear receptor activators, primary screen, cell-based, luminescence, HEK293, GRIP1 co-expression, lit1-tk-luc. HEK293 ssDAF-12/GRIP1 lit1-tk-luc reporter; % of 3 µM dafachronic acid response. AID 652126, 2013. Nuclear hormone receptor DAF-12 (Strongyloides stercoralis). activation, % at 6.8 µM. 1% of 370,000 active;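 active = activation above the mean over all tested compounds plus 3 SD, cut at about 0.9% in these data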
Each line names hits and unclear results; the compound was inactive in the other large screens.

O=C(C[n+]1ccccc1)N1c2ccccc2Sc2ccccc21	DAX1 inh-2 4.5
CCOc1ccc(C2CC(c3ccc(CC)cc3)Nc3nc(N)nn32)cc1 (stereo not given)	DAX1 inh-2 4.3
COc1ccc(CNCC#Cc2ccc(C(F)(F)F)cc2)c(OC)c1	none (no result: DAX1 inh-2)
Cc1cccnc1CCNC(=O)CCc1nnc(CCc2ccccc2)o1	DAX1 inh-2 4.7
CCOC(=O)Cn1c(=O)cc(C)c2ccccc21	DAX1 inh-2 4.5
Nc1nnc(Cc2c[nH]c3ccccc23)s1	hcDAF12 agonist 5.7
O=C(Nc1ccc(Cl)c(Cl)c1)Nc1ccccc1C(=O)O	DAX1 inh-1 4.1
CN1OC[C@@H]2CN[C@H](c3ccc(-c4cc5ccccc5o4)cc3)C[C@@H]21	none (no result: hgDAF12 agonist, hcDAF12 agonist, DAX1 inh-1, ssDAF-12 act)
CC(=O)c1ccc(NC(=O)CC(C)S(=O)(=O)c2ccc3c(c2)CCN3C(C)=O)cc1 (stereo not given)	DAX1 inh-1 4.1
O=C1C[C@@H]2CCN3C(=O)CCC[C@@H]([C@H]23)[C@@H]1Cc1ccccc1	DAX1 inh-1 3.9
O=C(Nc1ccc(Cl)c(Cl)c1)c1cccnc1	DAX1 inh-2 6.3
CCN(CC)CCNC(=O)c1cc2c(-c3cccc(OC)c3)nn(C)c2s1	ssDAF-12 act 1.2
CCOC(=O)C1C(c2ccccc2)C(C(=O)OCC)C1c1ccccc1 (stereo not given)	none
CCOC(=S)SCc1cn2cccc(C)c2n1	DAX1 inh-2 5.0
Cc1ccc(S(=O)(=O)N2CCCCC2)cc1NC(=O)Cc1c[nH]c2ccccc12	hcDAF12 agonist 5.8
O=C(Cn1cc(C(F)(F)F)ccc1=O)N1CCc2ccccc2C1	ssDAF-12 act 1.0
Cc1nc2c(-c3ccc(F)cc3)cnn2c(N)c1-c1ccc(F)cc1	DAX1 inh-2 4.3
Cc1cc(NC(=O)CSc2nnc(-c3cccc(Cl)c3)o2)no1	none
CC(C)c1nnc(NC(=O)c2cccs2)s1	hgDAF12 agonist 12
O=C(CCc1nnc(Cc2cccc(C(F)(F)F)c2)o1)NCC(F)(F)F	none
CC(NCc1ccco1)C(=O)N1CCCC1 (stereo not given)	none (no result: DAX1 inh-2)
CN1CCN(C(=O)CCc2nc3ccccc3c(=O)[nH]2)CC1	hcDAF12 agonist 6.0
CSc1ccc(C(c2c(C(=O)O)[nH]c3ccccc23)c2c(C(=O)O)[nH]c3ccccc23)cc1	hcDAF12 agonist 5.6
OCc1ccccc1O[C@@H]1O[C@H](CO)[C@@H](O)[C@H](O)[C@H]1O	none
Cc1nnc(NC(=O)CSc2nnc(C)n2Cc2ccccc2)s1	none
CCOC(=O)CNc1ncnc2nc[nH]c12	none
C[C@@H]1COc2cccc(NCCCN3CCOCC3)c2S(=O)(=O)N1	none (no result: DAX1 inh-2)
CN1CCCCC(NC(=O)c2ccc3ccccc3c2)C1=O (stereo not given)	hgDAF12 agonist 11 (no result: DAX1 inh-2)
CCCN(CC1CC1)C(=O)c1ccc(CNC(=O)c2cccc(Br)c2)cc1	none (no result: DAX1 inh-2)
CCC1=NN=C(c2ccc(F)cc2)C(c2c[nH]c3ccccc23)N1O (stereo not given)	ssDAF-12 act 0.9
COC(=O)[C@]12C[C@H](CC(=O)N3CCCCC3)C(=O)N(Cc3ccc(Cl)cc3Cl)C1=C[C@H](C1CCCC1)O[C@@H]2C	none (no result: DAX1 inh-2)
Cc1ccc(S(=O)(=O)CCC(=O)OCC(=O)N2CCc3ccccc32)cc1	none
CC(C)(C)c1ccc(S(=O)(=O)N2CCC(C(=O)N3CCN(C4CCCCC4)CC3)CC2)cc1	none (no result: DAX1 inh-2)
C=CCNc1nc(Cl)nc(Nc2ccc(OC)cc2)n1	ssDAF-12 act 1.3
CCN(CC)c1ccc(Nc2nc(-c3cccnc3)cs2)cc1	none
O=C(NCCO)c1nc2ccccc2s1	ssDAF-12 act 1.0
